Compound activity from PubChem.
MazF activator – MazEF (E. coli) toxin RNase activation | P0AE70 | FAM/BHQ RNA-DNA oligo cleavage fluorescence, 5 h | activation, % at 20 µM | actives 0.32% (n = 350,000) | AID 504720; in the data active = activation above about 50%
Autofluor counter – flagged as autofluorescent in microsphere protease counterscreen; compound autofluorescence counterscreen, microsphere flow cytometry; hits give high values; actives 3.1% (n = 360,000); AID 624483; fluorescence intensity (no concentration beside the values); in the data active = fluorescence intensity above about 16000; inconclusive = no clear call, values can overlap the other calls
BoNT-A LC inh2 – inhibitors of Botulinum neurotoxin A light chain protease. AID 588499. inhibition, % at 10 µM. actives 0.17% (n = 360,000). multiplex microsphere protease substrate cleavage, flow cytometry
BH1578 lux ind – inducers of Vibrio cholerae quorum light production without autoinducers; AID 588436; V. cholerae BH1578 lux reporter, luminescence, 6 h; actives 0.16% (n = 350,000); activation, % at 18.7 µM; in the data active = activation mostly above about 9.7%, no sharp cut-off; inconclusive = no clear call, values can overlap the other calls; inactive = mostly below about 3.7%
BoNT F protease – blocks Botulinum neurotoxin F light chain protease | inhibition, % at 10 µM | Multiplex microsphere protease cleavage assay, flow cytometry | actives 0.22% (n = 360,000); in the data active = inhibition above about 35%, passing the limit was not always enough; inconclusive = no clear call, values can overlap the other calls
Anthrax LF prot – inhibitors of Bacillus anthracis lethal factor protease; multiplex microsphere protease cleavage assay, LF; inhibition, % at 10 µM; actives 0.12% (n = 360,000)
Of the large screens only hits and unclear results are named; the others gave an inactive call. In the library only some 3.9% were active in any assay of this set; here they are far more common. Cut-off read from the data, not from the text of the source, unless noted: active = inhibition above about 30%; inconclusive = no clear call, values can overlap the other calls; inactive = below that.

CCc1nc(SCc2nc3ccccc3[nH]2)c2oc3ccccc3c2n1	Autofluor counter 17511
CC1CCN(C(=O)CCc2nc3cc(S(=O)(=O)N(C)C)ccc3n2C)CC1	Autofluor counter 20932, BoNT-A LC inh2 inconclusive
CCN1CCN(Cc2cc(Br)cc(OC)c2O)CC1	Autofluor counter 22198
O=C(CSc1ccccc1)Nc1cc(S(=O)(=O)N2CCOCC2)ccc1N1CCOCC1	MazF activator 76
O=C(NCc1ccccc1)c1cc(C2CCCN(C(=O)c3ccccc3)C2)on1 (stereo not given)	none (no result: MazF activator)
Cc1ccccc1[C@H](NC1c2ccccc2C=Cc2ccccc21)P(=O)(c1ccccc1)c1ccccc1	none (no result: MazF activator, BH1578 lux ind)
Cc1nn(Cc2ccccc2)c(C)c1NC(=O)c1cc(-c2cccs2)on1	Autofluor counter 16449
Cc1cc(C(F)(F)F)nn1Cc1n[nH]c(=S)n1-c1ccc(Cl)cc1	Autofluor counter 19410
CCCn1c(SCC(=O)Nc2cc(C)on2)nc2c1c(=O)n(C)c(=O)n2C	Autofluor counter 22114
CCC(CC)NC(=O)C1CCN(S(=O)(=O)c2cccs2)CC1	Autofluor counter 23956
COc1ccc(C2=NO[C@@H]3C(=O)N(c4ccc5c(c4)OCCO5)C(=O)[C@H]23)cc1OC	Autofluor counter inconclusive
COc1ccc(Cl)cc1-c1nc(SCC(N)=O)n[nH]1	none
COc1ccc(/C=N/NC(=O)c2cc(C(C)(C)C)[nH]n2)cc1COc1ccc(F)cc1F	none
COc1cccc2nc3c(C(=O)NCCN(C)C)cccc3cc12	none
O=C(c1ccc(Cl)c(Cl)c1)N1CCC(=O)N([C@H](COCc2ccc(Cl)cc2)Cc2ccccc2)CC1	none (no result: MazF activator, BH1578 lux ind)
CCOC(=O)c1c(CN2CCC(C)CC2)oc2ccc(OC)cc12	Autofluor counter 20393
COc1cc(C2/C(=C(\O)c3ccc4c(c3)CC(C)O4)C(=O)C(=O)N2CCN2CCOCC2)cc(OC)c1OC (stereo not given)	none
Cc1nnc(SCC(=O)NC23CC4CC(CC(C4)C2)C3)n(N)c1=O	none
Brc1cc(-c2ccccc2)nc(-c2ccccc2)n1	BoNT F protease inconclusive
CNC(=O)c1ccc(C)c(NC(=O)C2=C(C)OCCS2)c1	none
C[C@@H]1NC(=O)N[C@@H]1CCCCCC(=O)O	none
Cn1c(-c2cc3ccc(OC(=O)C(C)(C)C)cc3oc2=O)nc2ccccc21	Autofluor counter 16715
CCC(=O)N1CCN(c2ccc(Cl)cc2NC(=O)c2ccc(N3CCCC3)c([N+](=O)[O-])c2)CC1	Autofluor counter 18754
O=C(COC(=O)CN1C(=O)c2ccccc2C1=O)NC1CCCCC1	none
COc1ccc(/C=C2/CCCC(C(=O)C(F)(F)F)=C2O)cc1OC	MazF activator 211, BoNT F protease inconclusive
CCOc1ccc(N2CC(C(=O)Nc3cccc(S(=O)(=O)N4CCOCC4)c3)CC2=O)cc1 (stereo not given)	none
Cc1c(CC(=O)O)c(=O)oc2c(C)c(OCc3ccc(F)cc3Cl)ccc12	BoNT F protease 35
N#CCCN(Cc1ccccc1)C(=O)CCC(=O)c1ccc(F)cc1	none
O=C(NCc1n[nH]c(=S)n1-c1ccc(Cl)c(Cl)c1)c1ccco1	none
CCCCCCCCN1C(=O)[C@H](CC(=O)NCc2ccc(OC)c(OC)c2)C[C@@]2(C(=O)OC)CCCCC=C12	none (no result: MazF activator, BH1578 lux ind)
CCOc1cc([C@H]2[C@@H]3CCCC[C@]3(O)CCN2CC(=O)NCc2ccco2)ccc1O	Autofluor counter 22611
O=C(Nc1ncc(Cc2ccccc2Cl)s1)C1CCCO1 (stereo not given)	none
CCOC(=O)CSc1nc(-c2ccccn2)ncc1OC	none
CC(C)Oc1cc(C(=O)NC2CCCCC2)c2ccccc2n1	none
Cc1cccc(C)c1NC(=O)C1(NC(=O)C2CCCN2C(=O)OC(C)(C)C)CCCCC1 (stereo not given)	Autofluor counter 21811
O=C(Cn1c(=O)oc2ccc(Cl)cc21)Nc1ccon1	none
CCCN(CCC)C1Sc2ccc(C(=O)OC)cc2NC1=O (stereo not given)	Autofluor counter 19484
Cc1cc(C(=O)NNC(=S)NCc2ccccc2)no1	none
CCCOc1cc2c(C#N)c(N3CCCC3)nc(N)c2c(N)n1	MazF activator 63
O=C1CCCc2oc3ccc(O)cc3c21	none (no result: BH1578 lux ind)
O=C1C2(CCC13COC(c1ccc(O)cc1)OC3)COC(c1ccc(O)cc1)OC2 (stereo not given)	Autofluor counter 22568
Cc1nn(C)c(Oc2cccc(C(F)(F)F)c2)c1C=O	none
Cc1ccccc1NC(=O)Cn1nc(-c2ccccc2)nc1-c1ccccc1	Autofluor counter 16150
Cc1ccc(N2C(=O)C3C4C=CC(C4)C3C2=O)cc1C (stereo not given)	Autofluor counter 22226
COc1ccccc1-c1nnc(N)s1	none
CC1CC(C)CN(S(=O)(=O)c2cccc3cccnc23)C1 (stereo not given)	none
Cc1ccccc1-c1ccc(/C=C2/SC(N3CCOCC3)=NC2=O)o1	MazF activator 151.2, BoNT F protease inconclusive
CC(=O)Nc1ccc(/C=C(\C#N)C(N)=O)cc1	BoNT F protease 35, Anthrax LF prot inconclusive
COc1ccc(NC(=O)c2ccc(NC(=O)CN3CCC(C(N)=O)CC3)cc2)cc1	none
Cc1ccccc1S(=O)(=O)N1CCN(c2ccc3c(c2)C2CC3CCN2C(=O)OCc2ccccc2)CC1 (stereo not given)	none (no result: MazF activator, BH1578 lux ind)
CCC(C)(C)C(=O)Nc1nnc(CCc2ccccc2)s1	BoNT F protease 35.7
CCOC(=O)C(=CNc1cc(C)nn1-c1ccccc1)C(=O)OCC	Autofluor counter 21382, BoNT-A LC inh2 inconclusive
Cc1cc(Br)ccc1OCC(=O)N(Cc1nc(-c2ccccc2)no1)C(C)C	Autofluor counter 20443
Cc1cc(Cl)c(S(=O)(=O)N2CCN(c3ccc(F)cc3)CC2)cc1OCC(N)=O	none
O=C(NCCCNC(=O)c1ccc(F)cc1)c1ccc(F)cc1	BoNT F protease 57
COc1ccc2c(c1)NC(=O)CC(c1ccccc1)=N2	Autofluor counter 23168
Cc1cc(C)nc(N2N=C(C(C)(C)C)CC2=O)n1	Autofluor counter 23425, BoNT-A LC inh2 inconclusive
CCCCCN1C(=O)/C(=C/c2c(N3CCc4ccccc4C3)nc3ccccn3c2=O)SC1=S	Autofluor counter 21934
O=C(c1ccco1)N1CCCSC1=Nc1ccccc1	Autofluor counter 21959
Cc1nn(-c2ccccc2[N+](=O)[O-])c(=O)c2ccccc12	none
COc1cc(NC(=S)NC(C)=O)ccc1NC(=O)C(C)C	Autofluor counter 16967
CCn1c(CSc2nc3ccccc3s2)n[nH]c1=S	Autofluor counter 20748
O=C(OCCOc1cccc(Cl)c1)c1cc(S(=O)(=O)N2CCOCC2)ccc1F	Autofluor counter inconclusive
C=CCn1c(CCNC(=O)c2ccc(Cl)c(Cl)c2)nnc1SCCOc1ccc(OC)cc1	Autofluor counter 21454, BoNT-A LC inh2 inconclusive
O=C(Nc1ccccc1-c1nnc(SCc2ccccc2)o1)c1ccccc1	none
COc1cccc(-c2nnc(SCc3ccccn3)n2C)c1	none
COc1ccc(-c2coc3c(CN4CCOCC4)c(O)ccc3c2=O)cc1	BH1578 lux ind 12.7
